Source: PubChem (The Scripps Research Institute Molecular Screening Center)
Shown are actives, neighbours in structure and some others; about 2% of the full set was active somewhere.
GSTO1 counter: counter-screen for RBBP9 inhibitors: inhibitors of human GSTO1; P78417; recombinant GSTO1, activity-based probe fluorescence polarization; inhibition, % at 5.96 µM; 300,000 compounds, 1.1% hits; AID 1974;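 active = inhibition above the campaign mean inhibition plus 3 SD, cut at about 35% in these data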;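 note: 0% = GSTO1-1 with DMSO and 100% = wells lacking GSTO1-1 enzyme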
Target sequence (P78417 whole entry, looked up): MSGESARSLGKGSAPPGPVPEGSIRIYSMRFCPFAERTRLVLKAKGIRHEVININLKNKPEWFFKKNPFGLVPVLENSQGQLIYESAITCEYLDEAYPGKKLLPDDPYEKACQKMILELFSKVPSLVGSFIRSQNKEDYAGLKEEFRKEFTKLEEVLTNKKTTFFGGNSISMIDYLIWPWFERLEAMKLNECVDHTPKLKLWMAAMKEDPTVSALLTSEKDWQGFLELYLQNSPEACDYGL
LYPLA2 inh: LYPLA2 (human) inhibition in PME1 counter-screen | inhibition, % at 5.9 µM | recombinant LYPLA2, FP-Rh probe fluorescence polarization | O95372 | 320,000 compounds, 0.38% hits;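 active = inhibition above the screen-wide mean plus 3 SD, limit set per campaign, cut at about 26% in these data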;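 note: 0% = LYPLA2 with DMSO and 100% = wells lacking LYPLA2 enzyme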
Target sequence (O95372 whole entry, looked up): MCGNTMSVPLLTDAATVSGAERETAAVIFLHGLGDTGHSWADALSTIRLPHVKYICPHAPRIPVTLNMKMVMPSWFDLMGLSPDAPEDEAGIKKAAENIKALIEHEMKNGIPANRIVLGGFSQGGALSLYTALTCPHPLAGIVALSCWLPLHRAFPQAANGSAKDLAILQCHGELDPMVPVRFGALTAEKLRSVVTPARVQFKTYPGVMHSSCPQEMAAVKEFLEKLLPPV
LYPLA1 inh: blocks human lysophospholipase 1, a PME1 counter-screen | recombinant LYPLA1, FP-Rh probe fluorescence polarization | inhibition, % at 5.9 µM | 320,000 compounds, 0.16% hits | AID 2174;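 active = inhibition above the mean of all tested compounds plus 3 SD, set per campaign, cut at about 14% in these data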;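 note: inhibitors block serine hydrolase probe labeling of LYPLA1 so polarization falls; 0% = enzyme with DMSO and 100% = wells lacking LYPLA1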
Fam108B counter: blocks mouse Fam108B hydrolase in RBBP9 counter-screen. inhibition, % at 9.51 µM. 300,000 compounds, 0.33% hits. AID 1947. recombinant Fam108B, FP-Rh probe fluorescence polarization;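 active = inhibition above the screen mean inhibition plus 3 SD, computed separately per campaign, cut at about 18% in these data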;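 note: inhibitors lower polarization as less probe binds the enzyme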
PREPL inh: inhibitors of human prolyl oligopeptidase-like enzyme PREPL | inhibition, % at 5.96 µM | 320,000 compounds, 0.68% hits | recombinant PREPL, fluorescence polarization activity-based probe | Q4J6C6; in the data active = inhibition above about 43%;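 note: 0% = enzyme with DMSO and 100% = wells lacking enzyme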
PME-1 inh: PME-1 (human) inhibition; 320,000 compounds, 0.53% hits; recombinant PME-1, FP-Rh probe fluorescence polarization; inhibition, % at 5.9 µM;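 active = inhibition above the campaign mean of all compounds plus 3 SD, cut at about 26% in these data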;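 note: competitive labeling of PME-1 active site by serine hydrolase directed probe; 0% = PME-1 with DMSO and 100% = wells lacking PME-1 enzyme; inhibitors block probe labeling so polarization falls and inhibition rises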
Fam108b inh conf: confirmation of mouse Fam108b serine hydrolase inhibitors; inhibition, % at 9.51 µM; shares compounds with Fam108B counter; AID 1978; recombinant Fam108b, FP-Rh probe fluorescence polarization; 930 compounds, 44% hits;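 active = inhibition above a limit from the primary screen, the mean over all compounds plus 3 SD, cut at about 19% in these data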;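 note: 0% = median of active Fam108b wells and 100% = catalytically dead S170A mutant; inhibitors free the probe so polarization falls as inhibition rises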
Fam108b ABPP HTS: mouse ABHD17B inhibition | recombinant Fam108b, gel-based ABPP, fluorophosphonate probe | shares compounds with Fam108B counter | AID 588649 | 260 compounds, 44% hits | inhibition, % at 20 µM; in the data active = inhibition above about 40%
Numbers without * were called inactive; . = no result given.

SMILES	GSTO1 counter	LYPLA2 inh	LYPLA1 inh	Fam108B counter	PREPL inh	PME-1 inh	Fam108b inh conf	others
CCOC(=O)/C(=N/Nc1ccccc1)c1csc(Nc2ccccc2)n1	3.0	-8.4	-14.3	21.5*	8.5	9.7	-7.3
CC(=O)Nc1ccc(NC2=CC(=NS(=O)(=O)c3cccs3)c3ccccc3C2=O)cc1	.	.	.	.	.	.	.	Fam108b ABPP HTS=20.0
COc1ccccc1Nc1ccc(NC(=O)c2cccc([N+](=O)[O-])c2C)cc1	-4.1	4.9	-7.2	19.9*	26.1	15.4	-6.2
COc1ccc(/C=C2\SC(=S)N(CC(=O)NC3C=CS(=O)(=O)C3)C2=O)cc1 (centres undefined)	16.0	-26.4	-15.1	-26.2	28.1	-22.3	.
CCOc1ccc(C(C)=O)cc1NC(=O)/C=C\C(=O)O	5.1	-3.6	2.0	5.4	-1.4	6.0	.
CCOC(=O)Cc1csc(N/N=C/c2cccc([N+](=O)[O-])c2)n1	-4.9	1.1	1.6	0.7	11.2	3.6	.
Cc1ccc(C(=O)O)cc1N1C(=O)c2cccc3c([N+](=O)[O-])ccc(c23)C1=O	-9.7	6.9	1.5	27.0*	10.9	31.7*	22.9*
Cc1ccc([N+](=O)[O-])cc1NC(=S)NCCc1ccccc1	5.3	4.6	-3.0	1.8	-0.5	5.2	.
Cc1cc(SCC(=O)c2ccc(O)c(O)c2)n2nc(C)c(-c3ccccc3)c2n1	35.5*	7.2	-17.1	18.3*	42.5	15.1	-16.5
Cc1ccc(NC(=O)/C(Cl)=C/c2ccccc2)cc1C	9.1	1.5	-6.7	-1.1	-5.3	-9.8	.
Cc1cccc(C)c1NC(=O)C1CCCN1C(=O)NCc1ccccc1 (centres undefined)	6.5	6.9	2.1	-4.3	-2.7	2.4	.
Cc1ccc(C(C)C)c(OCc2ccc(C(=O)N/N=C/c3cccc(O)c3O)cc2)c1	-31.5	2.2	-23.5	28.2*	14.8	49.4*	10.0
CCOC(=O)C1CCN(C(=O)Cn2nc(CC)n3cccc3c2=O)CC1	-2.2	3.9	2.6	3.1	4.8	-8.2	.
FC(F)(F)c1cccc(NC(=S)NNC(=S)Nc2ccc(Cl)cc2)c1	-9.2	-18.8	-19.0	6.3	13.3	2.2	.
Cc1cccc(NC(=O)/C(C#N)=C/c2cccc([N+](=O)[O-])c2)n1	30.5	5.0	2.4	24.9*	12.6	2.7	21.4*
COc1ccc(CCNC(=O)CSc2nc3scc(-c4ccccc4)c3c(=O)[nH]2)cc1	.	.	.	.	8.0	.	.
Nc1[nH]n2c(=O)cc(-c3ccccc3)nc2c1N=Nc1ccc(S(N)(=O)=O)cc1	-3.0	-4.2	-1.3	17.2	26.4	-10.9	.
Cc1ccnc(N=Cc2nc(-c3ccccc3Br)oc2O)c1	3.1	9.6	5.2	22.3*	3.2	-7.1	80.3*	Fam108b ABPP HTS=75.0*
CCOC(=O)c1sc(NC(=O)Nc2ccc(Cl)cc2)cc1C	-56.1	-11.3	-24.2	44.1*	21.6	19.8	83.2*	Fam108b ABPP HTS=95.0*
CCOc1ccc(-c2c(C(=O)N/N=C/c3c[nH]c4ccccc34)nnn2-c2nonc2N)cc1	-2.2	4.4	-11.1	18.6*	16.6	20.9	-3.6
COC(=O)CN1C(=O)C2(C(C#N)=C(N)Oc3n[nH]c(-c4cccs4)c32)c2ccccc21 (centres undefined)	8.9	-4.4	-0.7	-3.4	12.2	0.7	.
CCOc1ccc(C2/C(=C(\O)c3cccc(OC)c3)C(=O)C(=O)N2c2ccccn2)cc1OC (centres undefined)	3.5	5.4	0.8	-1.4	21.6	5.7	.
O=C(CN1CCCc2ccccc21)N/N=C/c1c(O)ccc2ccccc12	-6.3	-1.0	-12.3	42.6*	34.1	31.1*	16.2
COc1ccc(OC)c(Nc2nc(-c3sc(N)nc3C)cs2)c1	11.3	3.2	-2.1	21.0*	25.4	12.6	17.4
Cc1sc(=NC(=O)c2ccco2)n(C)c1-c1ccccc1	-0.6	0.5	-3.1	0.4	0.4	1.6	.
Cc1nn(-c2ccc(N3CCOCC3)nn2)c(C)c1CCC(=O)NCc1ccccc1	-15.4	-3.8	-2.6	1.5	-4.2	-0.2	.
CN(C)C(=O)CNC(=O)CN1C(=O)NC2(CCCc3sccc32)C1=O (centres undefined)	6.9	6.0	-1.1	-0.3	0.8	0.5	.
S=C(NCc1ccc2[nH]c3c(c2c1)CCCC3)Nc1ccccc1	-5.4	6.7	-1.6	21.4*	17.7	9.4	13.0
